Shown are actives, neighbours in structure and some others; about 4.1% of the full set was active somewhere.
Casp6 inh – inhibitors of human caspase-6. 350,000 tested, 0.53% active. inhibition, % at 12.5 µM. purified caspase-6, Z-VEID-R110 cleavage fluorescence. AID 686996. P55212;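 active = mean inhibition across replicates at least about 35%, with every replicate also reaching that limit, limit read from the data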;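 note: 0% = median of neutral control wells and 100% = no fluorescence left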
Env fusion inh – blocks HIV Env-driven cell-cell fusion | 360,000 tested, 1.1% active | AID 651610 | inhibition, % at 12.3 µM | HeLa-JRFL Env/CEM21 cell fusion, luciferase;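 active = mean replicate inhibition score of at least 50 and every replicate individually at or above 50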;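 note: 0% = plate neutral controls and 100% = maraviroc near 300 nM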
F508del corr – correctors of CFTR F508del function in bronchial epithelial cells; activity (quench increase), % at 7.58 µM; 350,000 tested, 0.36% active; CFBE cells, YFP halide quenching; stimulated with forskolin plus potentiator P3; % fluorescence drop versus neutral controls; AID 720511;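 active = mean added fluorescence quench of at least 8% versus neutral control, with both replicates also reaching 8%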;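 note: cells transiently co-express mutant CFTR-F508del with the halide-sensitive YFP; corrector assay measuring rescue of mutant channel to the surface after 24 h compound exposure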
PglD inh – inhibitors of Campylobacter jejuni PglD acetyltransferase. inhibition, % at 12.5 µM. purified PglD enzyme, DTNB colorimetric CoA detection. AID 602405. 360,000 tested, 0.098% active; in the data active = inhibition above about 16%, passing the limit was not always enough
ALR inh – blocks human ALR sulfhydryl oxidase activity; inhibition, % (no concentration beside the values); 290,000 tested, 3.8% active; purified ALR, DTT oxidation, H2O2 HRP-luminol luminescence;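 active = mean replicate inhibition above about 79%, with every replicate also reaching it, limit read from the data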
Target sequence (P55789 whole entry, looked up): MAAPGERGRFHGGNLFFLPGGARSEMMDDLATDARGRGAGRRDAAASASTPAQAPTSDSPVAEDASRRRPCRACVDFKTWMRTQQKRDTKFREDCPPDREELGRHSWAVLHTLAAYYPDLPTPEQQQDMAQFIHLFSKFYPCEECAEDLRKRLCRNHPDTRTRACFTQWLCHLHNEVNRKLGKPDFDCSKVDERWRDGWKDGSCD
NSD2 inh – blocks human histone methyltransferase NSD2; 310,000 tested, 0.54% active; AID 743445; inhibition, % at 12.5 µM; NSD2 peptide methylation, AlphaScreen, 120 min; in the data active = inhibition above about 50%
An asterisk follows results filed as active; x = no result shown; [ ] = another dose, or the depositor's remark.

SMILES	Casp6 inh	Env fusion inh	F508del corr	PglD inh	ALR inh	NSD2 inh
O=C(NC1CC1)c1cc(-c2ccco2)nc2ccccc12	x	x	x	-3	x	4
Cc1ccc(S(=O)(=O)N2CCC(C(=O)NCCN3CCOCC3)CC2)cc1C	-5	3	-1	4	0	4
Cc1oc(-c2ccccc2F)nc1CS(=O)(=O)CC(=O)N1CCN(c2ccccc2)CC1	-2	60*	-4	0	21	x
CC(NC(=O)COc1ccccc1)C(c1ccccc1)N1CCN(C)CC1 (configuration not stated)	x	x	x	3	98*	x
CCOC(=O)c1c(NC(=O)C2CCCN2S(=O)(=O)c2cccc3nsnc23)sc(C)c1C (configuration not stated)	-5	64*	1	1	x	0
CCCNC(=O)N[C@H]1CC[C@@H](CC(=O)NC2CCCCC2)O[C@@H]1CO	0	-3[16.7 µM]	1	1	x	x
C[C@@H]1CN([C@@H](C)CO)C(=O)c2cc(-c3ccccc3)cnc2O[C@H]1CN(C)C(=O)c1ccccn1	-6	5[16.7 µM]	-1	3	x	x
C/C=C/c1ccc2c(c1)O[C@H](CN(C)C(=O)C1CCOCC1)[C@@H](C)CN([C@@H](C)CO)S2(=O)=O	1	5[16.7 µM]	1	-1	x	x
COc1ccc(-c2cc(-c3n[nH]c(=S)n3-c3cc(OC)ccc3OC)[nH]n2)cc1	2	x	0	x	83*	-1
N#CCC(=O)Nc1ccc(C(=O)OCC(=O)Nc2cc(-c3ccccc3)nn2-c2ccccc2)cc1	-3	8	0	0	x	1
Cc1cc(NCc2ccccn2)n2nc(C)c(-c3ccccc3)c2n1	-1	2	12*	x	1	-2
CNC(=S)NNC(=O)c1sc2cc(C(F)(F)F)cnc2c1-c1cccnc1	-2	7	3	x	88*	-1
CCC(=O)Nc1ccc2c(c1)C(=O)N(C)[C@@H]1CC[C@@H](CC(=O)NCC3CC3)O[C@@H]1CO2	0	-17[16.7 µM]	-3	-1	x	x
N=C1/C(=C\c2ccc(-c3cccc(C(=O)O)c3)o2)C(=O)N=C2SC=C(c3ccccc3)N12	50*	-7	2	x	6	x
C[C@H]1CN([C@@H](C)CO)C(=O)c2cc(NC(=O)C3CCCCC3)ccc2O[C@@H]1CN(C)Cc1ccncc1	-2	55*[16.7 µM]	-1	1	x	x
NC(=O)NCC#Cc1ccc2c(c1)[C@]1(C(=O)N2)[C@H](c2ccc(O)cc2)N2[C@H](c3ccccc3)[C@H](c3ccccc3)OC(=O)[C@H]2[C@@H]1C(N)=O	-1	-2[16.7 µM]	2	x	x	x
O=C(NCC1CCCO1)C(=O)NCC(c1ccco1)N1CCN(c2ccccc2)CC1 (configuration not stated)	1	x	3	1	98*	9
COc1ccc(NC(=O)N[C@@H]2CC[C@H](CCNC(=O)Nc3cc(F)ccc3F)O[C@@H]2CO)cc1	-44	x	0	-1	x	x
CCc1ccc(NC(=O)CSc2nc(NS(=O)(=O)c3ccccc3)cc(=O)[nH]2)cc1	8	-1	4	x	x	3
C[C@@H]1CN([C@H](C)CO)C(=O)Cc2cc(NS(=O)(=O)c3ccc(Cl)cc3)ccc2O[C@H]1CN(C)S(=O)(=O)c1ccccc1	-1	-2[16.7 µM]	1	3	x	x
Cc1cccc(-c2nc(CS(=O)CC(=O)NC3CCCC(C)C3C)c(C)o2)c1 (configuration not stated)	0	x	3	-7	99*	x
O=C(NC(Nc1nc2ccc([N+](=O)[O-])cc2s1)(C(F)(F)F)C(F)(F)F)c1cccnc1	1	123*	0	x	-12	4
CCCC#Cc1ccc2c(c1)O[C@@H](CN(C)C(=O)c1ccncc1)[C@@H](C)CN([C@@H](C)CO)S2(=O)=O	3	-3[16.7 µM]	1	1	x	x
O=C1c2c(O)cc(O)cc2O[C@H](c2ccc(O)cc2)[C@H]1O	-6	x	-4	5	87*	x
CCOc1ccccc1N1CCN(C(=O)c2cc3ccccc3cc2OC)CC1	4	2	17*	1	x	3
CNC(=S)NNc1nc(N2CCOCC2)nc(N2CCOCC2)n1	-1	-4	2	-11	85*	-3
Cc1cc(NC(=O)CSc2c3c(nc4ccccc24)CCC3)no1	10	-14	1	4	98*	x
Cc1cccc(C2NC(=O)c3c(sc(C)c3C)N2)c1O (configuration not stated)	x	x	x	x	x	4
O=C(NCC[C@@H]1CC[C@@H](NS(=O)(=O)Cc2ccccc2)[C@H](CO)O1)C1CC1	3	-19[16.7 µM]	-1	-1	x	x
COc1ccc(S(=O)(=O)N(C)C[C@@H]2OCCCC[C@H](C)Oc3ccc(NC(=O)Nc4ccc5c(c4)OCO5)cc3C(=O)N([C@H](C)CO)C[C@@H]2C)cc1	-2	5[16.7 µM]	0	1	x	x

Bioassay records deposited in PubChem by Broad Institute.
